# Results taken from PMC5540273 (PLoS ONE, 2017).
# Experiments:
# Settings in all cases: concentration: 1 μM, replicates: in singlicate; n = 1
# [1] = test system: T1, IKK-alpha
# T1 construct: gene CHUK
# [2] = test system: T2, IKK-beta
# T2 construct: gene IKBKB
# [3] = test system: T3, IKK-epsilon
# T3 construct: gene IKBKE
# [4] = test system: INSRR
# [5] = test system: INSR
# [6] = test system: IRAK1
# [7] = test system: IRAK3
# [8] = test system: IRAK4
# [9] = test system: ITK
# [10] = test system: JAK1(JH1domain-catalytic)
# [11] = test system: JAK1(JH2domain-pseudokinase)
# [12] = test system: JAK2(JH1domain-catalytic)
# [13] = test system: JAK3(JH1domain-catalytic)
# [14] = test system: T4, JNK1
# T4 construct: gene MAPK8
# [15] = test system: T5, JNK2
# T5 construct: gene MAPK9
# [16] = test system: T6, JNK3
# T6 construct: gene MAPK10
# [17] = test system: KIT-autoinhibited
# [18] = test system: KIT
# [19] = test system: LATS1
# [20] = test system: LATS2
# 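Further: KINOMEscan kinase panel screen.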
Structure (SMILES),%Inh [1] [%],%Inh [2] [%],%Inh [3] [%],%Inh [4] [%],%Inh [5] [%],%Inh [6] [%],%Inh [7] [%],%Inh [8] [%],%Inh [9] [%],%Inh [10] [%],%Inh [11] [%],%Inh [12] [%],%Inh [13] [%],%Inh [14] [%],%Inh [15] [%],%Inh [16] [%],%Inh [17] [%],%Inh [18] [%],%Inh [19] [%],%Inh [20] [%]
Fc1cc(Cl)ccc1Nc1ccnc2cc(-c3ccc(CN4CCOCC4)o3)ccc12 [GW560109],43,37,0,5,0,33,27,31,1,0,0,35,0,29,23,15,22,100,0,0
O=C(Nc1n[nH]c2nc(-c3ccccc3O)ccc12)C1CC1 [SB-711880],0,0,10,0,0,0,2,0,46,36,0,0,0,38,31,24,32,0,0,0
Cl.O=C(Nc1ccc(Oc2ccc3[nH]c(NC(=O)c4ccco4)nc3c2)cc1)Nc1cc(C(F)(F)F)ccc1F [GW683134],85,49,0,55,52,20,0,23,8,91.2,0,43,0,15,33,0,1,100,30,0
Cl.Cl.NC(CNC(=O)c1cc(Br)c(-c2ccnc3[nH]ccc23)s1)c1ccccc1 (centres unmarked) [GSK1322949],73,69,18,0,9,90.4,55,11,31,24,0,94.3,96.8,44,37,28,0,38,54,93.7
Nc1ncc(-c2ccc3nccc(-c4ccncc4)c3c2)cc1S(=O)(=O)N1CCCCC1 [GSK1693850],0,0,12,0,0,39,86,10,12,10,14,0,0,35,18,29,0,44,21,0
COc1cccc(NC(=O)NCCNc2ccnc(Nc3ccc(F)cc3)n2)c1 [GSK1379879],0,0,0,0,0,25,14,21,6,23,0,22,0,25,17,13,0,46,0,0
O=C(Nc1n[nH]c2cc(-c3cccs3)ccc12)C1CC1 [SB-731284],57,73,0,0,40,35,9,45,0,0,22,40,0,57,33,48,39,58,0,5
COc1cccc(CC(=O)N2CCc3cc(-c4cn(C)c5ncnc(N)c45)ccc32)c1 [GSK2608899],0,60,75,13,9,0,14,0,12,8,0,0,0,4,16,3,11,100,0,10
O=C(O)C(F)(F)F.O=c1[nH]ccc2nc(N[C@@H]3CCNC3)nc(Nc3ccc4c(c3)S(=O)(=O)CC4)c12 [GSK2181306],87,60,61,40,58,98.4,0,15,30,89,98,98.4,100,83,54,78,0,73,51,80
CSc1ccc(NC2=C(c3ccc(Cl)cc3)C(=O)NC2=O)cc1 [SB-317658],0,0,10,30,4,0,0,0,0,0,0,0,0,0,19,3,0,29,8,0
Fc1cc(Cl)ccc1Nc1ccnc2cc(-c3ccc(CN4CCSCC4)o3)ccc12 [GW560106],31,9,0,0,0,18,7,0,8,11,0,0,0,13,34,1,11,100,73,0
N#Cc1cnc2cc(-c3cnc(CNCCN4CCOCC4)s3)ccc2c1Nc1ccc(Oc2ccccc2)cc1 [GW664114],29,23,43,0,7,49,0,37,21,10,0,0,0,13,6,0,0,19,0,3
COc1ccc(C2=C(Nc3cccc(O)c3)C(=O)NC2=O)cc1 [SB-390766],26,44,0,0,2,60,0,45,7,58,0,13,0,21,16,1,2,14,0,0
O=C(Nc1n[nH]c2nc(-c3ccccc3)ccc12)C1CC1 [SB-708999],94,66,37,0,0,24,10,14,4,0,0,17,51,16,6,6,0,8,6,0
COC(=O)Nc1nc2ccc(Oc3ccc(NC(=O)Nc4cc(C(F)(F)F)ccc4F)cc3)cc2[nH]1.Cl [GW654607],72,36,17,0,0,21,6,3,0,69,0,55,16,0,65,7,0,100,0,0
O=C(O)C(F)(F)F.O=c1[nH]ccc2nc(N[C@@H]3CCNC3)nc(Nc3cc(Cl)cc(Cl)c3)c12 [GSK2188764],72,44,29,5,36,90.1,1,17,17,93.5,98,92.2,100,36,7,25,2,73,42,59
Nc1ncnc2scc(-c3ccc(NC(=O)Cc4cc(F)ccc4F)cc3)c12.O=C(O)C(F)(F)F [SB-731254-M],4,0,45,65,15,0,16,0,0,0,49,27,0,35,19,18,87,100,13,36
COc1ccc(NC(=O)c2ccoc2)cc1-c1ccc(C(=O)NCC2CC2)cc1 [GW810437],0,0,0,0,10,6,0,0,4,0,0,47,0,23,23,11,17,0,12,0
CC(=O)Nc1cn2nc(Oc3cccc(NC(=O)c4cccc(C(F)(F)F)c4)c3)ccc2n1,0,0,0,0,0,0,44,0,0,32,5,0,0,26,0,0,87,100,5,0
CN(c1ccc(F)c(NC(=O)c2cccc(OC(C)(C)C#N)c2Cl)c1)c1ccc2nc(NC(=O)C3CC3)sc2n1,0,0,29,0,0,0,8,0,0,10,3,0,0,11,0,20,6,99.8,0,35

Structure (SMILES),%Inh [1] [%],%Inh [2] [%],%Inh [3] [%],%Inh [4] [%],%Inh [5] [%],%Inh [6] [%],%Inh [7] [%],%Inh [8] [%],%Inh [9] [%],%Inh [10] [%],%Inh [11] [%],%Inh [12] [%],%Inh [13] [%],%Inh [14] [%],%Inh [15] [%],%Inh [16] [%],%Inh [17] [%],%Inh [18] [%],%Inh [19] [%],%Inh [20] [%]
CN(c1ccc2c(c1)nc(NCc1ccccc1)n2C)c1ccnc(Nc2ccc(CS(C)(=O)=O)cc2)n1.Cl [GW811603],0,0,0,44,10,0,0,0,0,12,0,60,99.2,65,40,47,80,100,0,0
CCn1c(-c2nonc2N)nc2c(-c3ccccc3)ncc(OCCCN)c21.O=C(O)C(F)(F)F.O=C(O)C(F)(F)F [GSK260205],32,16,3,0,0,29,0,21,14,11,71,3,0,26,85,85,0,41,100,93.8
Cc1ccc(C)c(NC(=O)Nc2ccc(C)c(-c3ccc(C(=O)Nc4ccncc4)cc3)c2)c1 [GSK1398473],0,8,0,0,0,5,1,19,13,0,0,0,0,15,14,6,0,99.9,3,0
CCOc1nccc(-c2c(-c3ccc(F)cc3)ncn2C2CCNCC2)n1 [SB-249175],0,0,6,4,10,45,11,6,0,29,0,26,26,58,89,90.2,8,17,0,29
O=C(Nc1n[nH]c2nc(-c3cccc(O)c3)ccc12)C1CC1 [SB-711805],0,0,0,0,0,0,0,0,0,0,21,29,0,25,8,5,13,30,0,1
Cc1nn2c(=O)cc(N3CCO[C@H](C)C3)nc2n1Cc1cccc(Cl)c1Cl [GSK2373693],36,81,0,0,4,78,0,25,15,9,0,22,0,16,9,7,0,51,0,0
CCNc1nccc(-c2c(-c3ccc(F)cc3)ncn2C2CCN(C)CC2)n1,0,0,0,100,0,0,21,0,0,0,80,0,0,75,96.4,96.3,0,0,0,0
Cc1cccc(Nc2nc(N[C@H]3CCCC[C@H]3N)ncc2C(N)=O)c1.Cl [GSK986310],0,11,34,8,26,88,17,86,29,77,91.4,87,80,62,36,27,0,37,18,7
Cl.N#CCc1ccc(Nc2nccc(Nc3ccc(Oc4ccccc4)cc3)n2)cc1 [GW639905],39,45,14,4,0,42,62,32,0,57,0,85,0,38,31,23,0,97.4,5,0
Cc1ccc(Nc2ccnc(Nc3ccc(C)c(F)c3)n2)cc1O.Cl [GW582868],38,18,0,0,0,42,76,25,9,29,62,48,0,31,16,12,3,93.8,0,0
CN(c1ccc(NC(=O)N2CCN(CCCN3CCOCC3)CC2)cc1)c1ccnc(Nc2ccc(CS(C)(=O)=O)cc2)n1.Cl [GW830899],0,0,0,0,0,0,50,0,0,0,44,65,14,46,0,0,0,98.8,0,0
COc1cccc2c(-c3ccncc3)c(-c3ccc(F)cc3)nn12 [GW468513],0,14,3,9,11,28,24,7,8,0,67,11,0,96,99.8,99.9,0,8,0,8
Cc1ccc(-c2ccc3occ(-c4ccc(S(C)=O)cc4)c3c2)nn1 (centres unmarked),0,0,0,0,0,0,0,5,0,0,0,0,0,0,0,0,0,0,13,0
Cc1ccc(O)cc1Nc1ccnc2ccc(C(C)(C)C)cc12 [GW856805],52,45,6,18,16,13,0,0,0,2,20,64,0,43,29,15,22,96.9,0,0
O=C(Nc1c(F)cccc1F)c1cc(C(=O)c2ccccc2F)c[nH]1 [GSK1326180],0,0,0,5,17,0,7,0,0,3,0,0,0,4,17,0,0,9,0,0
Cc1ccc(O)cc1Nc1ccnc2cc(-c3ccc(CN4CCCCC4)o3)ccc12 [GW557777],0,0,0,4,0,0,0,0,56,1,7,0,15,0,0,0,56,100,0,22
COc1cccc(C2=C(Nc3cccc(O)c3)C(=O)NC2=O)c1 [SB-390771],2,18,40,0,3,29,9,38,10,9,0,15,94.2,46,50,28,0,15,0,1
COc1cccc(-c2nc(-c3ccccc3)[nH]c2-c2ccncc2)c1 [SB-610250],33,35,0,0,5,48,0,46,15,23,12,17,0,30,83,90,0,0,45,0
CC(C)(C)c1ccc(C(=O)Nc2cn3cc(-n4ccnc4)ccc3n2)cc1,2,9,0,5,26,21,55,65,14,11,2,26,0,5,0,0,20,98.4,0,0
CN1CCN(Cc2ccc(NC(=O)Nc3ccc(N(C)c4ccnc(Nc5ccc(CS(C)(=O)=O)cc5)n4)cc3)cc2)CC1.Cl [GW827654],29,22,28,0,42,44,66,15,28,61,84,99.9,98.5,92.7,76,88,61,100,20,37
